# Source: PubChem BioAssay (Tox21)
# “And” between values parts separate entries of the source, which are not always exact repeats. Equal values may be shown once. Records with an inconclusive call do not appear. Unmarked numbers belong to inactive results. The source made the active and inactive calls. Calls come from the whole dose curve; as a rule, active = well fitted cell-killing curve with a large enough effect in the repeat runs; inconclusive = weak or mixed curves, or effect the other way; inactive = flat fitted curve, though single readings scatter.
# Assay: qHTS assay to identify small molecule antagonists of the androgen receptor (AR) signaling pathway using the MDA cell line in the presence of 0.5 nM R1881 - cell viability counter screen (AID 1259242); note: nearly all actives have a fitted effect of over 45% in size
# Conditions: MDA-kb2 viability, CellTiter-Fluor protease fluorescence, 16 h; series mostly up to 92.4 µM; viability change, negative = cytotoxic: at the top concentration
# Description: U.S. Tox21 Program National Center for Advancing Translational Sciences [NCATS] NIH Chemical Genomics Center [NCGC] U.S. Environmental Protection Agency [EPA] National Institutes of Environmental Health Sciences [NIEHS] National Toxicology Program [NTP] U.S. Food and Drug Administration [FDA] Tox21 Assay Overview: Androgen receptor (AR) is an important member of the nuclear receptor family. Its signaling plays a critical role in AR-dependent prostate cancer and other androgen related diseases. Considerable attention has been given in the past decades to develop methods to study and screen for the environmental chemicals that have the potential to interfere with metabolic homeostasis, reproduction, developmental and behavioral functions. Therefore AR binding assay for screening androgen antagonists can be used to identify potential endocrine disruptors. MDA-kb2 cells (from ATCC, deposited by Wilson et al.) were used to screen for AR inhibitors against Tox21 compound libraries. These cells are human breast carcinoma cells that were stably transfected with a luciferase reporter gene under control of the MMTV promoter that contains response elements for both androgen receptor (AR) and glucocorticoid receptor (GR). The current screening for identification of AR inhibitors against Tox21 libraries used lower concentration of (0.5 nM) R1881 as a stimulator. The cytotoxicity of the Tox21 compound libraries against MDA-kb2 cell line was tested by measuring live-cell protease activity using CellTiter-Fluor assay in the same wells.
# Tox21 Assay Protocol Summary: MDA-kb2 cells (cells cultured without CO2) were dispensed at 3,000 cells/well in 4 uL of culture medium into white wall/solid-bottom 1536-well plates (Corning Life Sciences, Corning, NY) using a Multidrop Combi (ThermoFisher Scientific, Waltham, MA) dispenser. After the assay plates were incubated at a 37C and 0% CO2 for 5 hr, 23 nL of compounds dissolved in DMSO, positive controls or DMSO only was transferred to the assay plate by a Pintool station (Kalypsys, San Diego, CA). The transfer of compounds was followed by the addition of 1 uL of 0.5 nM (final concentration) agonist (R1881)/culture medium using a Flying Reagent Dispenser (FRD, Aurora Discovery, San Diego, CA). The plates were incubated at 37C and 0% CO2 for 16 hr. For cytotoxicity assay, 1 uL of CellTiter-Fluor reagent (Promega Corporation, Madison, WI) was added to each well using the FRD and after 30 min incubation at 37C and 0% CO2, The fluorescence intensity was measured using ViewLux plate reader (PerkinElmer, Shelton, CT).
# % is set by controls: 0 for no effect and ±100 for the full control effect; potency is the fitted concentration of half-maximal effect.
Structure (SMILES),"viability change, negative = cytotoxic",Potency
O=C(Oc1ccccc1)c1cccc(C(=O)Oc2ccccc2)c1,12.3%,
Cc1cccc(C)n1,0.47%,
C#CC(O)CCC (stereo not given),1.83%,
CCCCNc1c(C(=O)OCC)c(C)nc2c1cnn2CC,1.1% [at 42.5 µM],
COc1ccc2sc(C(=O)Nc3nnn[nH]3)c(OC(C)C)c2c1,-18.2%,
O=C(O)CC(=O)O,8.46%,
CCN=c1cc2oc3cc(NCC)c(C)cc3c(-c3ccccc3C(=O)OCC)c-2cc1C,,965 nM (active) and 864 nM (active)
CCCCCCCC/C=C\CCCCCCCC(=O)OCCOC(=O)CCCCCCC/C=C\CCCCCCCC,-0.309%,
CCC(C)C(=O)OC (stereo not given),2.22%,
COc1ccc(-n2nc(CCC(=O)N(C)O)cc2-c2ccc(Cl)cc2)cc1,-3.38% [at 42.5 µM],
CCCCCCCOC(=O)c1ccccc1C(=O)OCCCCCCC,10.4%,
CCC1CCCCC1,-0.337%,
CCCCCCCCCCCCCCCCCO,-1.99% [at 19 µM],
CC1=CP(=O)(c2ccccc2)CC1 (stereo not given),-0.822%,
CN(C)CCN1CCOCC1,-3.55%,
Cc1cc(Nc2ccc(O)cc2)ccc1N,,48.3 µM (active)
CNC(=S)NN,-7.99%,
CCCCCCOc1cc(C)c(O)c(C)c1C,-14.8%,
NC(=O)C(=O)N/N=C/c1ccc([N+](=O)[O-])o1,-8.41% [at 42.5 µM],
C=CC/C=C/C/C=C/C/C=C/C,0.454%,

Structure (SMILES),"viability change, negative = cytotoxic",Potency
Cc1cc(=O)[nH]c(=O)[nH]1,0.166%,
C1CC(COCC2CO2)CCC1COCC1CO1 (stereo not given),-0.811%,
CC(C)c1cccc(C(C)C)c1N1C(=O)c2ccc(O)cc2C1=O,-9.2%,
C=CC(=C)CCC=C(C)C,-1.42%,
CN(C)c1ccc(N=NS(=O)(=O)O)cc1,,27.3 µM (active)
CCc1cccc(CC)c1N(COC)C(=O)CS(=O)(=O)O,0.735%,
CCCCCCCCCCCCOC(=O)c1cc(O)c(O)c(O)c1,,60.9 µM (active)
CC(=O)Oc1ccc(C2(c3ccc(OC(C)=O)cc3)Oc3ccccc3NC2=O)cc1,-9.2% [at 42.5 µM],
NC(=O)c1nc(-c2cccc(-c3cc(F)ccc3OCC(F)(F)C(F)(F)F)c2)n[nH]1,-20.4%,
CCCCCCCCCCCCCCNCCO,-8.87% [at 42.5 µM],
O=C(O)Cc1ccc(OCCNC[C@H](O)c2ccccc2)cc1,-1.12% [at 42.5 µM],
CCCCCCCC(=O)OCC,2.87%,
Cc1nc(Nc2ncc(C(=O)Nc3c(C)cccc3Cl)s2)cc(N2CCN(CCO)CC2)n1,-25% [at 42.5 µM],
CCOC(=O)CC(C)O (stereo not given),-1.11%,
[O]=[Zr],4.76%,
O=CC1CC1,5.29%,
SCCCCCCCCS,0.193%,
Cc1c(C(=O)O)cccc1[N+](=O)[O-],-2.25%,
C=CCCCCCCC=C,1.65%,
CCN(CC)CCSC(=O)C(c1ccccc1)c1ccccc1,-5.67% [at 42.5 µM],
